# PubChem BioAssay (NCATS)
# Records with an inconclusive call do not appear. Entries that show only a call come without a potency. Values without a mark were called inactive. The source made the active and inactive calls. The call rests on the fitted dose curve; in most records, active means well fitted curve in the direction sought with a large enough effect; inconclusive means small, poorly fitted or top-dose-only effect, or another doubt; inactive means no such curve, though single readings can be large; an effect the other way counts as inactive or inconclusive.
# What was measured:
# [1] = P-glycoprotein substrates identified in KB-3-1 adenocarcinoma cell line, qHTS therapeutic library screen (AID 1346986); further: nearly all actives have a fitted effect of over 60% in size
# Method in brief: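 72 h cell-killing screen, 500 cells/well, CellTiter-Glo luminescence. Paired lines KB-3-1/KB-8-5-11; P-gp dependence checked by tariquidar co-treatment and HEK-293 MDR-19 versus empty-vector cells.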
# [2] = P-glycoprotein substrates identified in KB-8-5-11 adenocarcinoma cell line, qHTS therapeutic library screen (AID 1346987); further: nearly all actives have a fitted effect of over 65% in size; on activity change, negative = cytotoxicity: series mostly up to about 44 µM
# Method in brief: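 Luminescence from CellTiter-Glo, read 5 min after addition, quantified survival of KB-8-5-11 (P-gp-overexpressing) cells exposed to compounds for 72 h. AC50 was derived from concentration-response curves.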
smiles,measurement,setting,value
Cc1noc2c1-c1ccccc1C(c1ccc(Cl)cc1)=N[C@H]2CC(N)=O,Potency,[1],inactive
same,Potency,[2],inactive
CCNC(=O)OC1CCN(c2nncc3cc(OC)c(OC)cc23)CC1,Potency,[1],inactive
same,Potency,[2],inactive
C=C[C@@]1(C)CCC2=C([C@H]1OC(C)=O)[C@H](OC(C)=O)CC1[C@](C)(C(=O)OC)CC[C@H](OC(C)=O)[C@]21C (stereo partly drawn),Potency,[1],inactive
same,Potency,[2],inactive
CC(C)(O)C1CC=C(C(=O)OC[C@H]2O[C@@H](Oc3cc(C(=O)O)cc(O)c3O)[C@H](O)[C@@H](O)[C@@H]2O)CC1 (stereo partly drawn),Potency,[1],inactive
same,Potency,[2],inactive
C[C@H]1CC[C@@]2(OC1)O[C@H]1CC3C4CC[C@H]5C[C@@H](O)CC[C@]5(C)C4CC(=O)[C@]3(C)[C@H]1[C@@H]2C (stereo partly drawn),Potency,[1],inactive
same,Potency,[2],inactive
COc1cc(C)c(C(=O)O[C@@H]2[C@H](O)[C@@H](CO)O[C@H]2n2ccc(=O)[nH]c2=O)c(OC)c1,Potency,[1],inactive
same,Potency,[2],inactive
C=C1CC[C@H]2[C@@](C)(CCC(OC3OC(CO)C(O)C(O)C3O)[C@@]2(C)CO)C1C(=O)CC1=CCOC1=O (stereo partly drawn),Potency,[1],inactive
same,Potency,[2],inactive
CC1(C)C[C@@H]2[C@H](C1)[C@@]1(C)C[C@]13C(O)OC[C@]3(O)[C@H]2O (stereo partly drawn),Potency,[1],inactive
same,Potency,[2],inactive
C/C=C1/[C@H](O[C@@H]2O[C@H](CO)[C@@H](O)[C@H](O)[C@H]2O)OC=C(C(=O)OC)[C@H]1CC(=O)OCCc1ccc(OC(=O)C[C@@H]2C(C(=O)OC)=CO[C@@H](O[C@@H]3O[C@H](CO)[C@@H](O)[C@H](O)[C@H]3O)/C2=C/C)cc1,outcome,[1],inactive [at 9.29 µM]
same,"activity change, negative = cytotoxicity",[2],6.56% [at 9.29 µM]
COc1cc(/C=C/CO[C@@H]2O[C@H](CO)[C@@H](O)[C@H](O)[C@H]2O)cc(OC)c1O[C@@H]1O[C@H](CO)[C@@H](O)[C@H](O)[C@H]1O,Potency,[1],inactive
same,Potency,[2],inactive
CC[C@H](C)[C@H](NC(=O)[C@H](Cc1ccc(O)cc1)NC(=O)[C@@H](N)C(C)C)C(=O)N[C@@H](Cc1cnc[nH]1)C(=O)N1CCC[C@H]1C(=O)N[C@@H](Cc1ccccc1)C(=O)O,outcome,[1],inactive [at 5.11 µM]
same,"activity change, negative = cytotoxicity",[2],1.21% [at 5.11 µM]
COC(=O)C1=CO[C@@H](O[C@@H]2O[C@H](CO)[C@@H](O)[C@H](O)[C@H]2O)[C@@H]2[C@@H](C)[C@@H](OC(=O)/C=C/c3ccccc3)[C@@H](O)[C@H]12,Potency,[1],inactive
same,Potency,[2],inactive
CC(=O)OC1CC2C(C)(C)C(=O)C=CC2(C)C2CC(=O)C3=C(CCC3C3=CC(O)OC3=O)C12C (stereo not drawn),Potency,[1],inactive
same,Potency,[2],inactive
COc1cc(/C=C/C(=O)O[C@H]2C[C@@H]3C(C(=O)O)=CO[C@@H](O[C@@H]4O[C@H](CO)[C@@H](O)[C@H](O)[C@H]4O)[C@@H]3[C@H]2C)ccc1O,Potency,[1],inactive
same,Potency,[2],inactive
CC1(C)CC[C@]2(C(=O)O[C@@H]3O[C@H](CO)[C@@H](O)[C@H](O)[C@H]3O)CC[C@]3(C)C(=CCC4[C@@]5(C)CC[C@H](O[C@@H]6O[C@H](C(=O)O)[C@@H](O[C@@H]7O[C@H](CO)[C@@H](O)[C@H](O)[C@H]7O)[C@H](O)[C@H]6O)C(C)(C)C5CC[C@]43C)C2C1 (stereo partly drawn),outcome,[1],inactive [at 9.29 µM]
same,outcome,[2],inactive [at 9.29 µM]
C=C(CC/C=C(\C)C(=O)O)C1(O)CC=C(C)CC1 (stereo not drawn),Potency,[1],inactive
same,Potency,[2],inactive
C=C(C)[C@@H]1CC[C@]2(C)CC[C@]3(C)C(CCC4[C@@]5(C)CC[C@H](O)C(C)(C)C5CC[C@]43C)C12 (stereo partly drawn),Potency,[1],inactive
same,Potency,[2],inactive
COc1cccc(OC)c1-c1nc(C(=O)N[C@@H](CC(C)C)C(=O)O)cn1-c1ccnc2cc(Cl)ccc12,Potency,[1],inactive
same,Potency,[2],inactive
CCC(C)/C=C(C)/C=C/C1=CC2=C(Cl)C(=O)C(C)(O)C(=O)C2(O)C(OC)O1 (stereo not drawn),Potency,[1],inactive
same,Potency,[2],inactive
OC[C@@]1(O)CO[C@@H](OC[C@H]2O[C@@H](OCc3ccccc3)[C@H](O)[C@@H](O)[C@@H]2O)[C@@H]1O,Potency,[1],inactive
same,Potency,[2],inactive
COc1cnc(-n2cnc(C)n2)c2[nH]cc(C(=O)C(=O)N3CCN(C(=O)c4ccccc4)CC3)c12,Potency,[1],inactive
same,Potency,[2],inactive
NC(Cc1c[nH]c2ccc(O)cc12)C(=O)O (stereo not drawn),Potency,[1],inactive
same,Potency,[2],inactive
O=C(O[C@H]1[C@H](Oc2ccc(O)cc2CO)O[C@H](CO)[C@@H](O)[C@@H]1O)c1ccccc1,Potency,[1],inactive
same,Potency,[2],inactive
COc1cc(/C=C/C(=O)O[C@H]2[C@@H]3C=CO[C@@H](O[C@@H]4O[C@H](CO)[C@@H](O)[C@H](O)[C@H]4O)[C@@H]3[C@@]3(CO)O[C@@H]23)ccc1O,Potency,[1],inactive
same,Potency,[2],inactive
CC(=O)OC/C(=C/C(=O)O)CC[C@@H]1C(CO)=CC[C@@H]2C(C)(C)CCC[C@@]12C,Potency,[1],inactive
same,Potency,[2],inactive
CC(C)(O)C1CCC2(C)CCCC(C)(O)C2C1 (stereo not drawn),Potency,[2],inactive
CCC(C)(C)C1CCc2c(sc(NC(=O)c3ccc(Br)cc3)c2C#N)C1 (stereo not drawn),Potency,[1],inactive
same,Potency,[2],inactive
